According to the supplement of paper PMC9694430:
Structures can show the parent of a compound that is named as a salt.

These compounds were tested on LOC_OS01G57100-cb003 (assay: thermal shift delta Tm vs DMSO control; higher = stronger stabilization (binding)). Conditions: 12.5 µM; protein concentration 2 µM.
Procedure, shortened: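 Purified, E. coli-expressed rice kinase domain constructs were tested by differential scanning fluorimetry in 96-well plates: 19.5 μl of 2 μM kinase in 100 mM potassium phosphate pH 7.5, 150 mM NaCl, 10% glycerol, 5 × SYPRO Orange, plus compound in DMSO. Fluorescence was read from 25°C to 95°C at 0.05°C/s. Melting temperatures came from Boltzmann fits, and the shift is the triplicate mean relative to protein with DMSO alone.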

| SMILES | thermal shift delta Tm |
| --- | --- |
| Cc1cnc(Nc2ccc(OCCN3CCCC3)cc2)nc1Nc1cccc(S(=O)(=O)NC(C)(C)C)c1 | 2.1 °C |
| CN1CCN(CCOc2cc(OC3CCOCC3)c3c(Nc4c(Cl)ccc5c4OCO5)ncnc3c2)CC1 [Saracatinib (AZD0530)] | 0.72 °C |
| Cn1cc(-c2ccc(F)c(C(F)(F)F)c2)nc1C1CCN(c2ncnc3[nH]ncc23)CC1 | 0.5 °C |
| O=C(O)c1ccc2c(c1)nc(Nc1cccc(Cl)c1)c1ccncc12 [Silmitasertib (CX-4945)] | 2.46 °C |
| Cn1c(=O)c(F)c(Nc2ccc(I)cc2F)c2c(=O)n(C[C@@H](O)CO)cnc21 | 3.09 °C |
| O=C(NC[C@H](O)CO)c1ccncc1Nc1ccc(I)cc1F | 0.55 °C |
| COc1c(C)c(C(=O)c2ccc(N)c(C(=O)O)c2)n2ccccc12 | 1.57 °C |
| COc1cc(N2CCC(N)CC2)ccc1Nc1ncc(Cl)c(-c2c[nH]c3ccccc23)n1 | 5.66 °C |
| C=CC(=O)Nc1ccc2ncnc(Nc3ccc(OCc4cccc(F)c4)c(Cl)c3)c2c1 | 5.43 °C |
| CCS(=O)(=O)N1CCN(c2ccc(Nc3ncc(C(N)=O)c(NC4CC4)n3)cc2)CC1 | 0.76 °C |
| O=C1c2ccc(Nc3ccc(F)cc3F)cc2CCc2ccc(OC[C@H](O)CO)cc21 [Skepinone-L] | 1.15 °C |
| CCN1C(=O)CNc2ncc(-c3ccc(-c4nc[nH]n4)nc3C)nc21 | 1.53 °C |
| Cc1ccc(CNc2ncnc3ccc(-c4ccc(CO)o4)cc23)o1 | 1.69 °C |
| CCc1cncnc1N1CCN(Cc2nc3ccc(C(F)(F)F)cc3[nH]2)CC1 | 1.5 °C |
| Cc1cc(CN2CCN(c3c(Br)cnc4nc(-c5ccc(N6CCN(C)CC6)cc5)[nH]c34)CC2)no1 | 0.54 °C |
| Cc1nc(-c2cn3c(n2)-c2ccc(-c4cnn(C(C)(C)C(N)=O)c4)cc2OCC3)n(C(C)C)n1 [Taselisib (GDC 0032)] | 0.43 °C |
| Cc1ccc(NC(=O)c2ccc(CN3CCN(C)CC3)cc2)cc1Nc1nccc(-c2cccnc2)n1 [Imatinib Mesylate (STI571)] | 1 °C |
| O=c1cc(N2CCOCC2)oc2c(-c3ccccc3)cccc12 | 0.48 °C |
| Nc1ncccc1-c1nc2ccc(-c3ccccc3)nc2n1-c1ccc(C2(N)CCC2)cc1 [Miransertib (ARQ 092) HCl] | -0.19 °C |

| SMILES | thermal shift delta Tm |
| --- | --- |
| CNS(=O)(=O)C[C@H]1CC[C@H](N(C)c2[nH]cnc3nccc2-3)CC1 [Oclacitinib] | 1.69 °C |
| N#Cc1ccc2[nH]c(O)c(-c3ccc(CN4CCOCC4)cn3)c2c1 | -0.18 °C |
| C[C@]1(O)C[C@@H](c2nc(-c3ccc4ccc(-c5ccccc5)nc4c3)c3c(N)nccn32)C1 [Linsitinib (OSI-906)] | 0.52 °C |
| CN1CCC(COc2cnc(-c3cccc(Cn4nc(-c5cccc(C#N)c5)ccc4=O)c3)nc2)CC1 | 0.71 °C |
| CC(C)(C)c1nc(-c2ccc(NC(=O)Nc3cccc(C(F)(F)F)c3)c3ccccc23)c2c(N)nccn12 [kira6] | 0.63 °C |
| Oc1c(F)cc(-c2cnccc2-c2ccc(N3CCOCC3)cc2)cc1F | 1.14 °C |
| CC(C)[C@H](CO)Nc1nc(Nc2cccc(Cl)c2)c2ncn(C(C)C)c2n1 [Purvalanol A] | 2.77 °C |
| CNC(=O)c1cc(Oc2ccc(NC(=O)Nc3ccc(Cl)c(C(F)(F)F)c3)cc2)ccn1 [Sorafenib] | 3.62 °C |
| O=c1cc(-c2cccc3c2Sc2ccccc2S3)oc(N2CCOCC2)c1 | 0.21 °C |
| N#Cc1c(Oc2ccc(F)c(NC(=O)Cc3cccc(C(F)(F)F)c3)c2)ccc2nc(NC(=O)C3CC3)sc12 | 2.29 °C |
| CC[C@@](C)(Nc1ccnc(-c2c[nH]c3ncccc23)n1)C(=O)NCC(F)(F)F [Decernotinib (VX-509)] | 2.18 °C |
| CCNC(=O)Nc1ccc(-c2nc3c(c(N4CCOC[C@@H]4C)n2)CCN(C2COC2)C3)cc1 | 1.02 °C |
| COc1cc(OC)cc(N(CCNC(C)C)c2ccc3ncc(-c4cnn(C)c4)nc3c2)c1 | 1.85 °C |
| C[C@@]1(C(=O)Nc2ccc(F)nc2)CCCN1c1nc(Nc2cc(C3CC3)n[nH]2)c2cccn2n1 | 0.92 °C |
| O=C1CCc2c(Oc3ccc4c(c3)[C@@H]3[C@H](O4)[C@H]3c3nc4cc(C(F)(F)F)ccc4[nH]3)ccnc2N1 [Lifirafenib (BGB-283)] | 2.04 °C |
| O=C1Nc2ccc(CN3C(=O)CSC3=O)cc2/C1=C/c1cc(CN2CCOCC2)c[nH]1 | 0.8 °C |
| CN(c1ccccc1CNc1nc(Nc2ccc3c(c2)CC(=O)N3)ncc1C(F)(F)F)S(C)(=O)=O | 2.5 °C |
| Cc1nc(N)sc1-c1ccnc(Nc2ccc(N3CCOCC3)cc2)n1 | 1.88 °C |
